Inhibition data for five compounds are collected here from PubChem BioAssay AID2216 (Broad Institute, 2009).

Out of some 300,000 compounds screened, about 3,300 (1.1%) were called active. Not shown: some 6% with an inconclusive outcome.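 Rule for the calls: active = more than half of the replicate wells show a fall in the fluorescence ratio signal beyond about 16% (limit read from the data, passing the limit was not always enough); inconclusive = exactly half of the replicate wells pass the set limit; inactive = fewer than half of replicates pass the limit.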 The list comes from a sample in which actives are over-represented; it also holds similar structures and randomly drawn compounds.

The assay deals with Ran GTPase (GTP-bound) - importin-beta complex. Kind of assay: disruptors of Ran-importin-beta complex formation – biochemical, FRET, CFP-Ran, YFP-importin-beta, homogeneous, primary screen (AID 2216).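 Note: 0% = DMSO wells and 100% = Ran loaded with GDP instead of GTP.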 To be noted: cell-free CFP-Ran/YFP-importin-beta FRET ratio; stronger effect = higher value; concentration not given here.
Consider `C/C(=N/O)c1ccc2ccc3ccccc3c2c1`, for which the inhibition (usually the relative decrease from the control value, in per cent) is 4.2% (inactive).

As to `COC(=O)C1=C(c2ccccc2)C[C@@H]2CC[C@H]1N2C(=O)NCc1ccco1`, the inhibition was 1.27% (inactive).

Regarding `COc1cc(Cn2c(N)c(C(=O)NCc3ccco3)c3nc4ccccc4nc32)cc(OC)c1OC`, the inhibition was 54% (active).

In the case of `CC[C@H]1CC2CN3CCc4c([nH]c5ccccc45)C(C(=O)OC)(C2)C13` (stereo not given in full), the inhibition is -1.66% (inactive).

In the case of `CCOC(=O)C(O)(c1ccc(NC(=O)c2ccco2)c(OC)c1)C(F)(F)F` (stereo not given), the inhibition is -1.67% (inactive).
